Only some compounds are listed: those with a hit (about 0.89% of all), similar ones and a draw of the others.
LAP4 TOR yeast: modulators of LAP4-GFP expression in yeast, primary screen, S. cerevisiae, multiplex flow cytometry, MLPCN library; GFP response vs DMSO, % at 10 µM; AID 2023, 2009; 3 h; median GFP as percent of DMSO wells; 320,000 tested, 0.34% active;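 active = GFP response vs DMSO above a set limit, about the screen mean plus 3 SD, cut at about 150% in these data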
AGP1 TOR yeast: modulators of AGP1-GFP expression in yeast TOR pathway, primary screen, cell-based, multiplex flow cytometry, S. cerevisiae, MLPCN library; 3 h; GFP as percent of DMSO wells; GFP response vs DMSO, % at 10 µM; 320,000 tested, 0.02% active; AID 2066, 2009;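 active = GFP response relative to DMSO above a set limit, near screen average plus 3 SD, cut at about 150% in these data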;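 note: median GFP channel fluorescence of the gated AGP1 strain per well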
RPL19A TOR yeast: RPL19A-GFP expression modulators in yeast, primary screen, cell-based, S. cerevisiae, multiplex flow cytometry, MLPCN | S. cerevisiae RPL19A-GFP strain, 3 h; active compounds read low | percent response vs DMSO, % at 10 µM | 330,000 tested, 0.3% active | AID 2025, 2009;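 active = percent response vs DMSO below 50%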;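 note: median channel GFP fluorescence of the barcoded RPL19A-GFP strain; ratio of sample median GFP to plate DMSO average so 100% = DMSO; lower means less RPL19A-GFP as with rapamycin TOR inhibition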
CIT2-GFP yeast: modulators of CIT2-GFP expression in yeast, primary screen, S. cerevisiae, GFP fusion, multiplex flow cytometry, MLPCN library; AID 2029, 2009; GFP response vs DMSO, % at 10 µM; 320,000 tested, 0.065% active; S. cerevisiae CIT2-GFP strain, 3 h; 100 means same as DMSO wells;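 active = GFP response relative to DMSO above a set limit, near the screen mean plus 3 SD, cut at about 150% in these data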;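 note: ratio of well median GFP fluorescence to mean of DMSO wells on the plate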
MEP2-GFP yeast: modulators of MEP2-GFP levels in yeast, primary screen, S. cerevisiae, multiplex flow cytometry, MLPCN library. S. cerevisiae MEP2-GFP strain, 3 h; 100% = DMSO control level. GFP response vs DMSO, % at 10 µM. 330,000 tested, 0.51% active. AID 2016, 2009;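 active = GFP response versus DMSO above a set limit, roughly screen mean plus 3 SD, cut at about 180% in these data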;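 note: median GFP fluorescence of the barcode-gated MEP2-GFP cells per well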
LAP4-GFP pick2: LAP4-GFP expression modulators in yeast, confirmation, cell-based, second cherry pick, flow cytometry | AID 2621, 2010 | shares compounds with LAP4 TOR yeast | GFP response vs DMSO, % at 10 µM | S. cerevisiae LAP4-GFP strain, 3 h | 590 tested, 20% active;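 active = GFP signal as percent of the solvent control above about 150%, meaning raised reporter expression, limit read from the data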;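 note: ratio of well median GFP fluorescence to plate DMSO mean so 100% = DMSO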
MEP2 cherry2: modulators of MEP2-GFP levels in yeast, confirmation, S. cerevisiae, flow cytometry GFP, second cherry picks | shares compounds with LAP4 TOR yeast | S. cerevisiae MEP2-GFP strain, 3 h | GFP response vs DMSO, % at 10 µM | 590 tested, 10% active;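 active = GFP signal above 150% of the solvent control wells, that is a rise of more than half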;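 note: median channel GFP fluorescence of all gated yeast cells per well; ratio of median GFP to plate DMSO average so 100% = DMSO level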
RPL19A-GFP pick2: RPL19A-GFP modulators in TOR pathway yeast, confirmation, cell-based, S. cerevisiae, flow cytometry, second cherry pick; shares compounds with LAP4 TOR yeast; S. cerevisiae RPL19A-GFP strain, 3 h; active compounds read low; 100% means same as DMSO wells; GFP response vs DMSO, % at 10 µM; 590 tested, 3% active; AID 2623, 2010;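 active = under 65% GFP response relative to DMSO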;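 note: median GFP channel fluorescence per well over the all cells gate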
CIT2 GFP CP2: modulators of CIT2-GFP expression in yeast, confirmation, flow cytometry, second cherry pick, single plex; shares compounds with LAP4 TOR yeast; 590 tested, 8% active; GFP response vs DMSO, % at 10 µM; S. cerevisiae CIT2-GFP strain, 3 h; DMSO control wells read 100%;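 active = GFP response vs DMSO above about 150%, limit read from the data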;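 note: median green fluorescence per well over all gated yeast cells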
AGP1 GFP CP2: AGP1-GFP expression modulators, hit retest, confirmation, cell-based, flow cytometry, S. cerevisiae, cherry pick set 2; shares compounds with LAP4 TOR yeast; S. cerevisiae AGP1-GFP strain, 3 h; percent response vs DMSO, % at 10 µM; 590 tested, under 10 active;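 active = over 150 percent of DMSO response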;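 note: median GFP channel fluorescence over all cells without mother daughter split; sample median GFP divided by mean DMSO control so 100% equals DMSO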
Yeast autofluor: compound autofluorescence in yeast s288c, dose response, artefact control for yeast TOR pathway GFP screen, s288c strain | fluorescence change (kMESF span) at 33 µM | 610 tested, under 10 active | AID 2757, 2010 | S. cerevisiae s288c, 520 nm autofluorescence, flow cytometry, 3 h; active compounds read high; zero means same as solvent-only cells | shares compounds with LAP4 TOR yeast;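 active = fluorescence span over the dose series, or activity score, above about 33, limit read from the data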
Yeast autofl DR: autofluorescence of compounds in yeast s288c, dose response, artefact control for yeast TOR pathway GFP screen, primary hits, KU SAR, s288c parental | shares compounds with LAP4 TOR yeast | S. cerevisiae s288c parental, compound autofluorescence, flow cytometry, 3 h | fluorescence change (span) at 33 µM | 110 tested, under 10 active | AID 488829, 2010;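 active = fluorescence change span, or the activity score built from it, above 25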
TORC1 bypass: wild-type yeast growth inhibition sparing TORC1 bypass cells, mechanism study for yeast TOR pathway GFP screen, BY4741 wild type, TORC1 bypass strain; shares compounds with LAP4 TOR yeast; S. cerevisiae BY4741 spot growth rating, 48-72 h; active compounds read low; growth rating (0-3) at 30 µM; 120 tested, under 10 active;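 active = growth rating at most 1 for wild type yeast while the TORC1 bypass strain still grows fully, rated 3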
Starred values were filed as active, the others as inactive; ? = inconclusive; nt = no result given.

SMILES	LAP4 TOR yeast	AGP1 TOR yeast	RPL19A TOR yeast	CIT2-GFP yeast	MEP2-GFP yeast	LAP4-GFP pick2	MEP2 cherry2	RPL19A-GFP pick2	CIT2 GFP CP2	AGP1 GFP CP2	Yeast autofluor	others
CC(C)[C@@]1(c2ccc(Cl)cc2)ON(c2ccccc2C(F)(F)F)C1=O	95.8	19.9	57.3	?	147.4	102.2	97.8	101.9	107.1	96.6	-0.1
Cc1nn2c(-c3ccco3)nnc2c2ccccc12	86.4	60.9	64.3	75.6	90.1	93.3	93.2	66.2	95.0	67.4	nt
CCCc1c(C)c2c(C)[nH]nc2oc1=O	91.7	nt	86.7	86.2	97.8	nt	nt	nt	nt	nt	nt
O=C(Nc1nc(-c2ccccn2)cs1)C1COc2ccccc2O1 (configuration not stated)	161.8*	97.9	93.5	101.8	100.6	135.6	113.1	102.3	116.5	91.6	0.8	Yeast autofl DR=3.49;TORC1 bypass=3
O=C(Oc1cccc2cccnc12)c1ccc(Br)o1	102.9	105.5	101.2	103.5	102.8	102.2	99.6	100.0	101.5	100.2	0.21
COc1ccc(N2CCN(C(=O)c3ccc(C)cc3)CC2)c([N+](=O)[O-])c1	97.0	94.4	95.2	85.8	91.4	nt	nt	nt	nt	nt	nt
Cc1ccc(N2C(=O)C(Cl)=C(Nc3c(C)n(C)n(-c4ccccc4)c3=O)C2=O)cc1	102.4	101.4	103.9	95.3	102.6	nt	nt	nt	nt	nt	0.3
CCO[C@H]1OC(C(=O)N2CCOCC2)=C[C@@H](c2cn(C(C)=O)c3ccccc23)[C@@H]1CCCO	222.6*	119.6	74.4	111.2	507.0*	99.2	96.1	100.4	102.9	100.3	nt
Nc1nc(NCc2ccco2)nc(Nc2cccc(F)c2)c1[N+](=O)[O-]	92.0	96.5	93.6	88.8	91.3	nt	nt	nt	nt	nt	nt	Yeast autofl DR=0.05;TORC1 bypass=3
COC(=O)c1cc(S(=O)(=O)NCCc2sccc2C)c[nH]1	97.8	100.3	97.3	99.4	99.8	nt	nt	nt	nt	nt	nt
O=S(=O)(c1ccc(NCc2ccccc2)cc1)N1CCOCC1	89.0	81.4	102.2	95.5	95.0	nt	nt	nt	nt	nt	nt
Nc1nc(Nc2ccccc2F)nc(Nc2cccc(F)c2)c1[N+](=O)[O-]	nt	nt	nt	nt	nt	nt	nt	nt	nt	nt	nt	Yeast autofl DR=0.21;TORC1 bypass=3
Brc1ccc(Oc2nsnc2N2CCOCC2)cc1	95.2	26.9	99.6	82.4	180.0*	96.2	103.1	101.7	104.3	97.2	nt
Cc1cc(=O)oc2cc(Oc3ccc([N+](=O)[O-])cc3C(F)(F)F)ccc12	99.0	95.6	96.5	94.3	102.3	105.2	104.8	97.8	98.7	103.4	0.11
Cc1cccc(Nc2nc(-c3cccs3)cs2)n1	132.6	101.5	90.1	105.7	97.6	nt	nt	nt	nt	nt	nt
CS(=O)(=O)c1sc(C#N)c2c1C(=O)CC(c1ccccc1)C2 (configuration not stated)	209.1*	95.3	89.3	82.4	99.1	nt	nt	nt	nt	nt	0.92
CC1=NN(c2ccccc2)C(=O)/C1=C\c1c(C)[nH]n(-c2ccccc2)c1=O	91.8	97.5	96.1	97.7	99.4	103.2	103.1	99.5	102.9	99.3	nt
COc1cc(/C=C2/SC(=S)N(Cc3ccccc3)C2=O)ccc1O	94.3	101.0	110.5	109.0	109.0	nt	nt	nt	nt	nt	nt
Nc1nc(Nc2cccc(Cl)c2)nc(Nc2cccc(F)c2)c1[N+](=O)[O-]	nt	nt	nt	nt	nt	nt	nt	nt	nt	nt	nt	Yeast autofl DR=0.16;TORC1 bypass=3
O=C1CC2(CCN(C(=O)c3cccc([N+](=O)[O-])c3)CC2)Oc2ccccc21	103.0	110.5	104.7	105.2	102.3	nt	nt	nt	nt	nt	nt
Cc1ccc(C(=O)Sc2cccccc2=O)cc1	243.6*	84.4	88.2	74.0	96.8	nt	nt	nt	nt	nt	1.63
COc1cccc(/C=C2/SC(=S)N(CCCC(=O)Nc3ccc(O)cc3)C2=O)c1	100.7	99.0	102.6	103.0	96.3	nt	nt	nt	nt	nt	nt
Fc1cccc(Cl)c1CNCc1cccnc1	101.2	97.1	99.6	101.8	101.9	nt	nt	nt	nt	nt	nt
CCCN(C(=O)c1cccc(-n2cccc2)c1)c1c(N)n(Cc2ccccc2)c(=O)[nH]c1=O	104.2	105.7	90.0	104.9	109.0	nt	nt	nt	nt	nt	nt
CC(=O)N/C(=C\c1ccccc1)C(=O)OCc1cc(C)ccc1C	87.7	95.6	106.7	104.1	102.9	nt	nt	nt	nt	nt	nt
CCN(CC)C(=O)Cn1cc(C(=O)C(=O)NCCc2ccc(S(N)(=O)=O)cc2)c2ccccc21	109.3	108.9	106.0	103.1	106.0	nt	nt	nt	nt	nt	nt
COc1cccc(/C=C2\SC(=S)N(CCCC(=O)Nc3ccc(C(=O)O)cc3)C2=O)c1	110.4	116.9	101.3	172.7*	116.8	104.2	104.8	101.2	98.7	97.8	0.1
O=C(Nc1cccc(-c2csc(Nc3ccccc3)n2)c1)c1ccccc1	153.4*	81.8	98.4	90.3	97.9	108.7	103.2	97.1	91.6	93.3	0.1
CCOP(=O)(OCC)C(Nc1cccc([N+](=O)[O-])c1)c1ccc(OC)cc1 (configuration not stated)	98.9	40.0	58.0	94.5	137.9	100.0	101.5	101.1	108.6	102.2	nt
O=c1c2c([N+](=O)[O-])cc([N+](=O)[O-])cc2sn1Cc1ccccc1	107.4	100.7	98.7	99.0	99.8	nt	nt	nt	nt	nt	nt

High-throughput results from PubChem.
